# Source: the supplement of paper PMC8728848
# This excerpt belongs to a sample that is enriched for the strongest signals.
# Legend:
# Assay in all cases: glycan array binding signal (z-score within array); higher = stronger binding
# Settings in all cases: glycan notation: IUPAC condensed, linker removed
# [1] = biological target: Fuc(a1-2)Gal(b1-4)Glc
# Procedure, shortened: (§1)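 From the Consortium for Functional Glycomics database, 3228 arrays were curated, keeping only those whose protein sequence was available. Binding is given as a within-array Z-score averaged across arrays sharing a protein sequence and across linkers. Negative Z-scores can be read as non-binding.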
# [2] = biological target: Fuc(a1-2)Gal(b1-4)GlcNAc6S
# Procedure, shortened: as §1
# [3] = biological target: Fuc(a1-2)Gal6S(b1-4)GlcNAc
# Procedure, shortened: as §1
# [4] = biological target: Fuc(a1-2)[GalNAc(a1-3)]Gal(b1-4)GlcNAc(b1-2)Man(a1-3)[Fuc(a1-2)[GalNAc(a1-3)]Gal(b1-4)GlcNAc(b1-2)Man(a1-6)]Man(b1-4)GlcNAc(b1-4)GlcNAc
# Procedure, shortened: as §1
# [5] = biological target: Fuc(a1-3)[Gal(b1-4)]GlcNAc(b1-2)Man(a1-3)[Fuc(a1-3)[Gal(b1-4)]GlcNAc(b1-2)Man(a1-6)]Man(b1-4)GlcNAc(b1-4)GlcNAc
# Procedure, shortened: as §1
# [6] = biological target: Fuc(a1-3)[Gal(b1-4)]GlcNAc(b1-4)Gal(b1-4)[Fuc(a1-3)]GlcNAc
# Procedure, shortened: as §1
# [7] = biological target: Gal(a1-3)Gal(b1-3)[Fuc(a1-4)]GlcNAc(b1-2)Man(a1-3)[Gal(a1-3)Gal(b1-3)[Fuc(a1-4)]GlcNAc(b1-2)Man(a1-6)]Man(b1-4)GlcNAc(b1-4)GlcNAc
# Procedure, shortened: as §1
# [8] = biological target: Gal(a1-4)Gal(b1-4)GlcNAc(b1-2)Man(a1-3)[Gal(a1-4)Gal(b1-4)GlcNAc(b1-2)Man(a1-6)]Man(b1-4)GlcNAc(b1-4)GlcNAc
# Procedure, shortened: as §1
# [9] = biological target: Gal(b1-2)Gal
# Procedure, shortened: as §1
# [10] = biological target: Gal(b1-3)[Fuc(a1-4)]GlcNAc(b1-2)Man(a1-3)[Gal(b1-3)[Fuc(a1-4)]GlcNAc(b1-2)Man(a1-6)]Man(b1-4)GlcNAc(b1-4)GlcNAc
# Procedure, shortened: as §1
# [11] = biological target: Gal(b1-3)[Neu5Ac(a2-6)]GalNAc
# Procedure, shortened: as §1
# [12] = biological target: Gal(b1-4)GlcNAc(b1-2)Man(a1-3)[Gal(b1-4)GlcNAc(b1-2)Man(a1-6)]Man(b1-4)GlcNAc(b1-4)[Fuc(a1-6)]GlcNAc
# Procedure, shortened: as §1
# [13] = biological target: Gal(b1-4)GlcNAc(b1-3)Gal(b1-3)GlcNAc
# Procedure, shortened: as §1
# [14] = biological target: Gal(b1-4)GlcNAc(b1-3)Gal(b1-4)Glc
# Procedure, shortened: as §1
# [15] = biological target: Gal(b1-4)GlcNAc(b1-6)Gal(b1-4)GlcNAc
# Procedure, shortened: as §1
# [16] = biological target: Gal3S(b1-4)Glc
# Procedure, shortened: as §1
# [17] = biological target: Gal3S(b1-4)[Fuc(a1-3)]Glc6S
# Procedure, shortened: as §1
# [18] = biological target: GalNAc(b1-4)GlcNAc(b1-2)Man(a1-3)[GalNAc(b1-4)GlcNAc(b1-2)Man(a1-6)]Man(b1-4)GlcNAc(b1-4)GlcNAc
# Procedure, shortened: as §1
# [19] = biological target: GlcNAc(a1-4)Gal(b1-4)GlcNAc
# Procedure, shortened: as §1
# [20] = biological target: Kdn(a2-3)Gal(b1-4)[Fuc(a1-3)]GlcNAc
# Procedure, shortened: as §1
# [21] = biological target: Man(a1-2)Man(a1-6)[Man(a1-3)]Man(a1-6)[Man(a1-2)Man(a1-2)Man(a1-3)]Man
# Procedure, shortened: as §1
# [22] = biological target: Neu5Ac(a2-3)Gal(b1-3)GlcNAc(b1-3)Gal(b1-4)GlcNAc
# Procedure, shortened: as §1
# [23] = biological target: Neu5Ac(a2-3)Gal(b1-3)[Fuc(a1-4)]GlcNAc(b1-3)Gal(b1-4)[Fuc(a1-3)]GlcNAc
# Procedure, shortened: as §1
# [24] = biological target: Neu5Ac(a2-3)Gal(b1-4)GlcNAc(b1-3)Gal(b1-4)[Fuc(a1-3)]GlcNAc
# Procedure, shortened: as §1
# [25] = biological target: Neu5Ac(a2-3)Gal(b1-4)[Fuc(a1-3)]GlcNAc(b1-3)Gal(b1-4)GlcNAc
# Procedure, shortened: as §1
# [26] = biological target: Neu5Ac(a2-3)Gal(b1-4)[Fuc(a1-3)]GlcNAc(b1-3)GalNAc
# Procedure, shortened: as §1
# [27] = biological target: Neu5Ac(a2-3)Gal(b1-4)[Fuc(a1-3)]GlcNAc(b1-6)[Neu5Ac(a2-3)Gal(b1-3)]GalNAc
# Procedure, shortened: as §1
# [28] = biological target: Neu5Ac(a2-3)GalNAc(b1-4)GlcNAc
# Procedure, shortened: as §1
# [29] = biological target: Neu5Ac(a2-3)[GalNAc(b1-4)]Gal(b1-4)GlcNAc(b1-3)GalNAc
# Procedure, shortened: as §1
# [30] = biological target: Neu5Ac(a2-3)[Neu5Ac(a2-6)]GalNAc
# Procedure, shortened: as §1
# [31] = biological target: Neu5Ac(a2-6)Gal(b1-4)GlcNAc(b1-2)Man(a1-6)Man(b1-4)GlcNAc(b1-4)GlcNAc
# Procedure, shortened: as §1
# [32] = biological target: Neu5Ac9Ac(a2-3)Gal(b1-3)GlcNAc
# Procedure, shortened: as §1
# [33] = biological target: Neu5Gc(a2-3)Gal(b1-3)[Fuc(a1-4)]GlcNAc
# Procedure, shortened: as §1
# [34] = biological target: Neu5Gc(a2-6)Gal(b1-4)GlcNAc
# Procedure, shortened: as §1
binder,measurement,setting,value
"PEB1 (Campylobacter jejuni), Q0P9X8 (protein) MVFRKSLLKLAVFALGACVAFSNANAAEGKLESIKSKGQLIVGVKNDVPHYALLDQATGEIKGFEVDVAKLLAKSILGDDKKIKLVAVNAKTRGPLLDNGSVDAVIATFTITPERKRIYNFSEPYYQDAIGLLVLKEKKYKSLADMKGANIGVAQAATTKKAIGEAAKKIGIDVKFSEFPDYPSIKAALDAKRVDAFSVDKSILLGYVDDKSEILPDSFEPQSYGIVTKKDDPAFAKYVDDFVKEHKNEIDALAKKWGL",glycan array binding signal (z-score),[1],-0.354
same,glycan array binding signal (z-score),[2],-0.084
same,glycan array binding signal (z-score),[3],0.768
same,glycan array binding signal (z-score),[4],1.37
same,glycan array binding signal (z-score),[5],-0.842
same,glycan array binding signal (z-score),[6],0.229
same,glycan array binding signal (z-score),[7],3.87
same,glycan array binding signal (z-score),[8],3.37
same,glycan array binding signal (z-score),[9],0.469
same,glycan array binding signal (z-score),[10],4.54
same,glycan array binding signal (z-score),[11],-0.718
same,glycan array binding signal (z-score),[12],0.818
same,glycan array binding signal (z-score),[13],0.014
same,glycan array binding signal (z-score),[14],-0.613
same,glycan array binding signal (z-score),[15],-1.39
same,glycan array binding signal (z-score),[16],-1.26
same,glycan array binding signal (z-score),[17],0.849
same,glycan array binding signal (z-score),[18],4.17
same,glycan array binding signal (z-score),[19],0.303
same,glycan array binding signal (z-score),[20],-0.113
same,glycan array binding signal (z-score),[21],-0.547
same,glycan array binding signal (z-score),[22],-0.813
same,glycan array binding signal (z-score),[23],0.311
same,glycan array binding signal (z-score),[24],-0.941
same,glycan array binding signal (z-score),[25],3.14
same,glycan array binding signal (z-score),[26],8.24
same,glycan array binding signal (z-score),[27],3.1
same,glycan array binding signal (z-score),[28],-0.108
same,glycan array binding signal (z-score),[29],-0.77
same,glycan array binding signal (z-score),[30],-0.361
same,glycan array binding signal (z-score),[31],1.09
same,glycan array binding signal (z-score),[32],-0.504
same,glycan array binding signal (z-score),[33],-0.646
same,glycan array binding signal (z-score),[34],0.988
